Shown are actives, neighbours in structure and some others; about 7.9% of the full set was active somewhere.
FMDV antiviral: blocks foot and mouth disease virus. FMDV antiviral cell-based qHTS. Potency, µM (doses to about 57.9 µM), without a hit: at the highest dose activity change, negative = inhibition, actives largely listed as inhibitors. hit rate 1.2% among 410,000. AID 1159524; calls by dose curve; tested in HEK293T cells; further: read-out not given here; potency means the concentration at half of the fitted maximal effect; nearly all actives have a fitted effect of over 45% in size
Marburg entry inh: inhibitors of Marburg virus binding or cell entry; Marburg virus pseudotyped entry inhibition, cell reporter; Potency, µM (doses to about 37.8 µM), inactives show at the highest dose activity change, negative = inhibition, actives largely listed as inhibitors; hit rate 1.8% among 300,000; calls by dose curve; tested in HEK293 cells; further: potency means the concentration at half of the fitted maximal effect
HCMV inh: inhibitors of human cytomegalovirus. HFF cells, HCMV-luciferase reporter, 72 h; hits give low values. activity change, negative = inhibition, % at 57.5 µM. hit rate 4.5% among 410,000. AID 1259415; in the data active means activity change below about -60%; inconclusive means no clear call, values can overlap the other calls; inactive means above about -39%
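After 16 h attachment at 37C, HFF cells received test compound and HCMV-luciferase (1 PFU/cell); reporter luminescence read 72 h later, data normalized against buffer-only and known inhibitor Salinomycin.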
HCV inh: inhibitors of hepatitis C virus infection; Potency, µM (top dose mostly 41.8 µM), without a hit: top-dose activity change, negative = inhibition, most hits filed as inhibitors; hit rate 3.4% among 340,000; Huh7.5.1 HCVcc-Cre infection, luciferase reporter, 44 h; AID 651820; active means well fitted inhibition curve with a large enough effect; inconclusive means small, poorly fitted or top-dose-only effect, or another doubt; inactive means no such curve, though single readings can be large or run the other way; further: potency means the concentration at half of the fitted maximal effect
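HCVcc-Cre virus at an moi near 0.5 was added right after compound to cells cultured 4 h from seeding (1,000 cells/well). Luciferase activity was determined 44 h later, 15 min after substrate addition at RT.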
Lassa entry inh: Lassa virus entry inhibition | Lassa virus pseudotype entry inhibition, cell reporter | Potency, µM (titrated, usually from 37.9 µM), for the others: top-dose activity change, negative = inhibition, most hits filed as inhibitors | hit rate 1.2% among 300,000 | AID 540256; calls by dose curve; tested in HEK293 cells; further: potency means the concentration at half of the fitted maximal effect; nearly all actives have a fitted effect of over 50% in size
* hit, by the source's call; ? = inconclusive; · = no result shown; [ ] = dose if it differs, or a comment. On the % scale 0 is the no-effect control and ±100 the full control effect.

SMILES	FMDV antiviral	Marburg entry inh	HCMV inh	HCV inh	Lassa entry inh
c1ccc(N2CCN(c3ncnc4sc5c(c34)CCC5)CC2)cc1	-23%	?	-76*	10µM*	-14%
CCOC(=O)N/N=C1\C[C@@H](O)[C@@H](O)[C@@H]2[C@@H]3C(=O)N(C[C@@H]4CCCO4)C(=O)[C@@H]3CC[C@@H]12	·	6%[14.2 µM]	·	·	·
Cc1ccc(CN=C(N)Nc2nc(C)cc(C)n2)cc1	-24%	11µM*	-80*	16µM*	-23%
Cc1c(C(=O)NCc2ccc3c(c2)OCCO3)sc(=O)n1Cc1ccc(S(=O)(=O)N(C)C)cc1	14µM*	·	-37	·	·
Cc1ccc(-c2cc(-c3ccccc3)cc(-c3ccccc3)[n+]2-c2ccccc2C(=O)O)cc1	?	·	-67*	?	·
CN(C)/C=C1\C(=O)ON=C1c1ccccc1	-20%	1%[46.1 µM]	45	18%	2%
COc1cccc(O)c1CN1CCC2(CC1)c1ccccc1[C@@H](NC(=O)c1ccsc1)[C@@H]2OC	-7%	·	·	·	·
Cc1cc(C(=O)CSc2nnnn2-c2ccc(O)cc2)c(C)n1Cc1ccc2c(c1)OCO2	?	13%	-5	?	?
CC(C)(C)c1ccc(-n2ncc3c2CCCC3NC(=O)C2=NNC(=O)CC2)cc1 (stereo not drawn)	?	·	-81*	?	·
CCc1ccc(C(=O)c2cn(CC(=O)Nc3ccc(F)cc3)c3ccc(OC)cc3c2=O)cc1	-25%	0%[46.1 µM]	-71*	·	6%[46.1 µM]
CC(C)CCNC(=O)COc1ccc(N(C)S(=O)(=O)c2ccc(F)cc2)cc1	-6%	?	-87*	-7%	?
CC(=O)CCSc1ncnc2sc(-c3ccccc3)cc12	-11%	?	-112*	-10%	-9%[46.1 µM]
CCn1c2c(c(=O)n3ncc(C(=O)Nc4ccc(OC(F)(F)F)cc4)c13)CN(Cc1ccc(OC)cc1)CC2	-23%	·	0	·	8%[46.1 µM]
CCCOc1ccc(-c2cn3ccccc3n2)cc1	-54%	·	-64*	?	·
COc1ccc(-n2nc(C(=O)NCC(=O)NC3CCCC(C)C3C)c3ccccc3c2=O)cc1 (stereo not drawn)	-22%	?	9	?	?
CCOc1ccc(-n2c(=O)c3c4c(sc3n(Cc3cccc(C)c3)c2=O)CCCC4)cc1	?	4%[46.1 µM]	-21	·	-6%[46.1 µM]
Cc1ccsc1C(=O)Nc1cc(C(C)(C)C)nn1-c1ccccc1	-19%	18%	-110*	?	-21%
COc1cc(C(=O)ON=C2C=C(C)C(=O)C(C)=C2)cc(OC)c1OC	-16%	-25%	-62*	17%	0%
Cc1ccc(NC(=O)c2nc(-c3ccncc3)no2)c(Cl)c1	-2%	·	72	·	5%[46.1 µM]
COC(C/C=C/C(=O)[C@H](C)OCc1ccccc1)OC	35µM*	·	·	1%[8.37 µM]	·
COc1ccc(-c2noc(-c3ccc(NCc4ccco4)c([N+](=O)[O-])c3)n2)cc1OC	-7%	-17%[46.1 µM]	0	·	-7%[46.1 µM]
COc1ccc(-c2ccc(C(=O)NCC3Cc4cccc(-c5nc(C)cnc5C)c4O3)o2)cc1 (stereo not drawn)	-15%	·	·	·	·
O=C(OC1CNC(C#Cc2cc3ncnc(Nc4ccc(OCc5cccc(F)c5)c(Cl)c4)c3s2)C1)N1CCOCC1 (stereo not drawn)	·	·	·	·	2.8µM*
O=C1N[C@@H](Cc2ccccc2)C(=O)N2[C@H]3Nc4ccccc4[C@@]3([C@]34C[C@H]5C(=O)N[C@@H](Cc6ccccc6)C(=O)N5[C@H]3Nc3ccccc34)C[C@@H]12	?	·	·	-24%	·
CCOC(=O)C1(Cc2cccc(F)c2)CCN(Cc2c(C)nn(CC)c2C)CC1	?	·	?	13µM*	·
SMILES	FMDV antiviral	Marburg entry inh	HCMV inh	HCV inh	Lassa entry inh
COc1ccccc1NS(=O)(=O)c1cccc(NC(=O)Nc2ccc(Cl)cc2)c1	?	?	-85*	?	6.3µM*
C=CCn1cc(C(=O)OC)c(=O)c2cc(S(=O)(=O)N(CC)CC)ccc21	·	2%	-14	1%	27%
CN(C)c1ccc(C(CNC(=O)c2ccc(C(C)(C)C)cc2)N2CCOCC2)cc1 (stereo not drawn)	-8%	·	-23	·	?
COc1ccc(CCNC(=O)c2ccc3c(c2)N(Cc2ccc(F)cc2)C(=O)c2ccccc2S3(=O)=O)cc1OC	-1%	10µM*	-24	·	-27%[46.1 µM]
Cc1cc(C)c(NC(=O)CCn2c(=O)c3cccn3c3cccnc32)c(C)c1	-5%	·	2	·	15%[46.1 µM]
COC(=O)C1=C(C(=O)OC)[C@@H]2N(C)c3ccc(OC)cc3[C@@]23C[C@@H](C(=O)OC)N(C(=O)N2CCNC2=O)C3=N1	·	-26%[14.2 µM]	·	·	·
Cc1ccc(NC(=O)Cn2c(=O)n(Cc3nc(C)no3)c(=O)c3cc4c(cc32)OCO4)c(C)c1	-17%	·	-6	·	11%[46.1 µM]
COc1ccc(OC)c([C@H]2/C(=C(\O)c3ccccc3)C(=O)C(=O)N2Cc2ccco2)c1	·	10%[46.1 µM]	·	·	·
CCCCc1ccc(NC(=O)C(=O)NCCN2CCN(Cc3ccc([N+](=O)[O-])cc3)CC2)cc1	?	·	-60*	?	·
CCOc1ccc(NC(=O)c2c(NCc3sccc3C)sc3c2CCCCC3)cc1	23%	·	-8	·	-21%[46.1 µM]
C[C@@]1(C(=O)O)NCCc2cc(O)c(O)cc21	4%	·	·	·	·
Cc1ccc(S(=O)(=O)N(C)CCCC(=O)Nc2ccncc2)cc1	?	·	-32	5.6µM*	·
COC(=O)c1ccc2c(=O)n(Cc3ccco3)c(SCC(=O)Nc3ccccc3Cl)nc2c1	9%	-23%	-2	?	-7%
O=C(c1ccccc1)c1ccc(Cn2cc(CCCO)nn2)cc1	-15%	·	?	10µM*	·
CSc1ccc(NC(=O)NCCCN2CCC(Cc3ccccc3)CC2)cc1	-28%	2%	-63*	10µM*	·
CCn1c(-c2ccccc2F)nc2cc(NC(C)=O)cc(C(=O)N3CCCC3c3nccs3)c21 (stereo not drawn)	-13%	·	·	·	·
COc1ccccc1CN1CCN(Cc2nc(-c3ccc(C)cc3)oc2C)CC1	-24%	·	70	?	·
O=C1C2C3CC4C5C3C1C5C1(SCCS1)C42 (stereo not drawn)	5%	·	-87*	·	·
N/C(=N\OC(=O)c1ccoc1)c1ccc(Br)cc1	56%	·	33	0%	·
COc1ccc(N(CC(=O)NCCc2cccc(C)c2)S(=O)(=O)c2c(C)nn(C)c2C)cc1	-24%	?	-10	·	-12%[46.1 µM]
COCCNC(=O)C1CCN(C(=O)c2cc3sccc3n2Cc2ccc(Cl)cc2)CC1	?	7.9µM*	·	·	·
Cc1cc(C)c(NC(=O)c2sc3nc(C)[nH]c(=O)c3c2C)c(C)c1	·	·	96	·	·
CCN(CC)CCN(C)C(c1cc2ccccc2o1)c1nnnn1C(C)(C)C (stereo not drawn)	-2%	·	-13	·	·
Cc1ccccc1Cn1c2ccccc2c2cnn(CC(=O)NCc3cccc(Cl)c3)c(=O)c21	-10%	-21%[46.1 µM]	-78*	·	-24%[46.1 µM]
O=C(c1ccc2c(c1)N(Cc1ccc(F)cc1)C(=O)c1ccccc1S2=O)N1CCOCC1 (stereo not drawn)	-19%	?	3	·	14%[46.1 µM]
Cc1ccc(CNC(=O)CCCc2nnc3n(CC(C)C)c(=O)c4sccc4n23)cc1	-16%	·	-17	·	23%[46.1 µM]
CCn1c(CNC(=O)c2cc(OC)c(OC)c(OC)c2)cc2ccccc21	-27%	?	-61*	?	?
CCOc1ccc(CCNC(=O)c2cc3ccccn3n2)cc1OCC	?	·	10	13µM*	·
CC(=O)c1c(C)[nH]c(C(=O)Nc2cccc(S(=O)(=O)N(C)c3ccccc3)c2)c1C	-10%	13µM*	-3	25µM*	?
CCCN(CC(=O)Nc1ccccc1OC)C(=O)CSc1ccc(Br)cc1C	-22%	·	3	10µM*	·

Bioassay records deposited in PubChem BioAssay by National Center for Advancing Translational Sciences (NCATS).
